Screens as filed in PubChem BioAssay.
A selection: hits, their analogues and other compounds. The true share with any hit is near 2.2%.
GalR3 antag – GalR3 antagonists in HEK293 cells, primary screen, cell-based, fluorescence readout | Galanin receptor type 3 (Homo sapiens), O60755 | HEK293 GalR3-CNG cAMP membrane potential fluorescence; galR3 body fused to GalR1 C-terminus | inhibition, % at 3 µM | 0.44% of 360,000 active;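 active = inhibition above the screen-wide average plus 3 SD, cut at about 13% in these data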;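 also: forskolin and galanin both at EC90 stimulate the cells; cAMP rise reported by CNG channel membrane potential dye signal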
Target sequence (O60755 1-299 limits assumed): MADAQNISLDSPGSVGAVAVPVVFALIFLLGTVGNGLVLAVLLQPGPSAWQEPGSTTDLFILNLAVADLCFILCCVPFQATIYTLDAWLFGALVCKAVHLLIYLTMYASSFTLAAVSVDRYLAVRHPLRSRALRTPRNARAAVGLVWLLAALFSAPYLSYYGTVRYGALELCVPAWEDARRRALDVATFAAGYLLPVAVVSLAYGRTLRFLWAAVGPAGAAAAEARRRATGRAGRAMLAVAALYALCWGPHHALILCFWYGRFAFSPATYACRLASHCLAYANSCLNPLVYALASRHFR
GAA850 FXN act – FXN promoter activators, primary screen, cell-based, luciferase luminescence, HEK293 lucGAA850 | HEK293 lucGAA850 FXN promoter luciferase reporter, 24 h; percent of 10 µM SAHA response | activation, % at 6 µM | 0.56% of 360,000 active | AID 540364, 2011;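 active = activation above the average of all compounds screened plus 3 SD, cutoff fixed separately per campaign, cut at about 7.5% in these data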
SMARCA2 activ – SMARCA2 (BRM) function activators, primary screen, cell-based, luminescence, high throughput | MG213 cells, MMTV-luciferase reporter, dexamethasone, overnight | activation, % at 9.1 µM | 1% of 370,000 active; in the data active = activation above about 7.8%
HIF act – HIF pathway transcriptional activators, primary screen, cell-based, U2OS HRE-luciferase, luminescence; U2OS HRE-luciferase reporter; normalized: DMSO 0%, desferrioxamine 100%; activation, % at 7.5 µM (by protocol); 0.32% of 300,000 active;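 active = mean activation of at least 10% of the iron chelator positive control signal, with at least half of replicates also reaching 10%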
Hsp70 act – Hsp70 transcriptional activators, primary screen, cell-based, HeLa, Hsp70 promoter luciferase, luminescence, 10 µM | activation, % at 10 µM | HeLa Hsp70 promoter luciferase reporter; scaled: vehicle 0, proteasome-inhibitor control 100% | 0.04% of 200,000 active | AID 1203, 2008;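 active = activation above the mean across all tested compounds plus 3 SD, cutoff set per campaign, cut at about 5.5% in these data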
GAA30 counter – GAA30 FXN promoter activators, confirmation, counter-screen for GAA850 frataxin promoter activator project, cell-based, luminescence, HEK293, lucGAA30, triplicate; shares compounds with GAA850 FXN act; HEK293 lucGAA30 FXN promoter luciferase, 24 h; DMSO = 0%, 5 µM ipriflavone = 100%; activation, % at 6 µM; 66% of 1,900 active;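 active = mean activation above the mean of solvent-only control wells plus 3 SD, cut at about 22% in these data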;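 also: counterscreen of GAA850 promoter hits where activity marks nonselective or luminescence artifacts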
FXN GAA850 conf – FXN GAA850 promoter activators in reporter cells, confirmation, cell-based, luminescence, HEK293 lucGAA850, triplicate; shares compounds with GAA850 FXN act; HEK293 lucGAA850 FXN promoter luciferase reporter, 24 h; 100% = activation by SAHA; activation, % at 6 µM; 86% of 1,900 active;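 active = mean activation above a set limit taken from the primary screen, cut at about 8% in these data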
Numbers stand for hits; n = inactive; x = no result given.

SMILES	GalR3 antag	GAA850 FXN act	SMARCA2 activ	HIF act	Hsp70 act	GAA30 counter	FXN GAA850 conf
FC(F)Oc1ccc(C2N=C(c3ccccc3)NO2)cc1 (stereo not given)	n	7.9	n	n	x	118	41
CCNc1cc2n(c(=O)n1)CCc1cc(OC)c(OC)cc1-2	n	9.9	n	n	n	n	n
CC(C)CN1C(=O)C[C@@]2(C(=O)N(C)c3ccc(NS(=O)(=O)C4CCCCC4)cc32)C1c1ccccc1 (stereo not given in full)	x	x	n	x	x	x	x
C(=C\c1nc(-c2cccnc2)no1)/c1ccccc1	n	8.7	n	n	n	124	43
COC(=O)[C@@]1(C)[C@H]2C(=O)N(Cc3ccccc3)C(=O)[C@H]2[C@H]2CN=C(SCc3ccc(C#N)cc3)N21	n	13	n	x	x	22	12
CCOC(=O)CSc1nc(N)c(C#N)c(-c2ccc(OCC)cc2)c1C#N	n	13.0	n	n	n	n	9.1
Cc1c(CCC(=O)NC2CC2)c(=O)oc2cc(O)ccc12	n	15	n	n	x	n	11
O=C(c1ccc(Cl)cc1Cl)N1CCc2ccccc21	n	n	n	n	x	x	x
Cc1ccc(Cl)cc1NC(=O)C(Cc1ccccc1)N1C(=O)C2C3CCC(C3)C2C1=O (stereo not given)	n	15	n	n	n	n	9.4
COC(=O)c1cc2c(c3c4ccccc4n(S(=O)(=O)c4ccc(OC)cc4)c13)C(=O)N(Cc1ccc(N(C)C)cc1)C2	n	x	n	x	x	x	x
COc1ccc(-c2ccc(=O)n(Cc3ccccc3)n2)cc1	n	n	n	n	x	x	x
O=C(COC(=O)c1cccs1)c1ccccc1	n	n	n	n	n	x	x
OC12CCCCC1C(c1ccc3c(c1)OCO3)N(Cc1ccc(F)cc1)CC2 (stereo not given)	n	14.8	n	n	n	n	11.8
c1ccc2oc(-c3ccn[nH]3)cc2c1	n	8.0	n	n	x	122	38
COc1ccc(-c2cc(C(=O)NC(C)C)no2)cc1	n	8.1	n	n	n	106.2	32.3
COC(=O)CNC(=O)COC(=O)/C=C/c1cccs1	n	n	n	n	x	x	x
COC(=O)c1cc2c(c3c4ccccc4n(S(=O)(=O)c4ccc(C)cc4)c13)C(=O)N(CC(C)C)C2	n	x	n	x	x	x	x
O=C(COc1ccc(F)cc1)Nc1ccc2c(c1)OCCO2	n	7.7	n	n	x	77	22
COc1cc2c(cc1N)-c1ccc(N)cc1C2=O	n	9.4	n	x	x	118	38
O=C(NCC1CCN(C(=O)C(=O)c2cc3ccccc3o2)CC1)c1ccc2c(c1)OCC2	n	x	n	x	x	x	x
COc1ccc(/C=C/C(=O)Nc2ccc(-n3nncc3-c3ccc(OC)c(OC)c3)cc2)cc1OC	n	8.9	n	n	n	23	17
NNC(=O)CN1C(c2ccccc2Br)=Nc2ccc(Br)cc2C1c1ccccc1 (stereo not given)	n	9.2	n	n	n	n	8.7
CCOc1ccccc1N1CC(C(=O)Nc2cc(S(=O)(=O)N3CCOCC3)ccc2OC(C)C)CC1=O (stereo not given)	n	10.3	n	x	x	n	n
FC(F)(F)c1ccccc1Cc1c(-c2ccc(Cl)cc2)nc2c3ccccc3ccn12	n	x	n	x	x	x	x
CN(C)c1ccc(-c2nnn(Cc3ccccc3Br)n2)cc1	n	12.4	n	x	n	70.3	26.3
SMILES	GalR3 antag	GAA850 FXN act	SMARCA2 activ	HIF act	Hsp70 act	GAA30 counter	FXN GAA850 conf
Clc1ccccc1/C=N/NC1=Nc2cccc3cccc1c23	n	9.7	n	n	n	83.9	39.4
O=C(NCc1ccco1)c1ccc(Cn2c(=O)c3ccccc3n(Cc3cccc(F)c3)c2=O)cc1	n	8.0	n	n	n	n	n
CCOC(=O)N/N=C/c1c(C)nn(-c2cccc(C(F)(F)F)c2)c1Cl	n	n	n	n	n	x	x
O=S1(=O)c2ccc(N3CCN(Cc4ccccc4F)CC3)cc2Oc2ccccc2CN1Cc1cn(Cc2cccc(C(F)(F)F)c2)nn1	x	x	n	x	x	x	x
COC(=O)[C@@H](C)NC(=O)C(Cc1ccc2c(c1)OCO2)NC(C)=O (stereo not given in full)	x	x	n	x	x	x	x
COc1ccc(-c2ccc(=O)n(Cc3cc(=O)n4ccccc4n3)n2)cc1	n	8.1	n	n	n	n	8.8
O=C(Nc1ccc(N2CCCCC2)cc1)c1ccc([N+](=O)[O-])o1	n	12.8	n	n	x	114.2	67.4
CCN1C(=O)C(=O)N(CC(=O)c2cc(C)n(C3CC3)c2C)C1=O	n	n	n	x	x	x	x
COc1cc2nc(=S)n3[nH]c(CCn4nc(C)cc4C)nc3c2cc1OC	n	18.9	n	n	n	31.9	17.0
Cc1nnc(-n2cccc2)s1	n	x	n	x	x	x	x
Cc1ccc(CCNC(=O)C2CCCN2S(=O)(=O)c2ccc3c(c2)CCC(=O)N3)cc1 (stereo not given)	x	n	x	n	n	x	x
CC(C)Cc1cc(C(=O)NCc2cccnc2)no1	x	n	n	n	n	x	x
CN(C)S(=O)(=O)Oc1cccc(C(=O)Nc2ccccc2Cl)c1	n	n	n	n	n	x	x
CCOC(=O)c1c(-c2ccc(F)cc2)csc1NC(=O)CN1C(=O)NC2(CCCCC2C)C1=O (stereo not given)	n	13	n	n	n	n	18
C[C@H](O)[C@@H]1CN2CCc3c([nH]c4c(-c5ccccc5)cccc34)[C@@H]2C[C@@H]1N(C)C(=S)Nc1ccc(C#N)cc1	x	x	n	x	x	x	x
COc1ccc(CNS(=O)(=O)/C=C/c2ccccc2CNC(=O)OC(C)(C)C)cc1	x	x	n	x	x	x	x
Cc1ccc(-c2cc(C(=O)Nc3cc(C)ccc3C)[nH]n2)c(O)c1	n	n	n	n	n	x	x
CCc1ccc2oc(-c3cc(N)cc(C)c3O)nc2c1	n	7.7	n	x	n	81.5	39.9
CC1(C)CC1C(=O)Nc1ccc([N+](=O)[O-])cc1Br (stereo not given)	n	7.8	n	n	n	n	n
CCC(C)CNC(=O)CN1C(=O)C2CCCCN2C(=O)c2ccccc21 (stereo not given)	x	x	n	x	x	x	x
COc1cc(C2NC(=O)NC(C)=C2C(=O)OCc2ccccc2)ccc1O (stereo not given)	n	8.9	n	n	x	n	10
Cn1cccc1C(=O)NC(=O)COC(=O)c1ccc(S(C)(=O)=O)c([N+](=O)[O-])c1	x	n	x	x	x	x	x
COC(=O)C1=C(C)N(C)C(=NCc2cc(OC)c(OC)c(OC)c2)NC1c1cccc(C(F)(F)F)c1 (stereo not given)	n	x	n	x	x	x	x
